# According to publication PMC5540273 (PLoS ONE, 2017):
# Test system: DYRK2
# Settings: concentration: 1 μM, replicates: in singlicate; n = 1
# 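Also: KINOMEscan kinase panel screen.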
row,Compound,%Inh [%]
1,COc1cccc(-c2ccc3c(NC(=O)C4CC4)n[nH]c3n2)c1 [SB-710903],73
2,CC(=O)N1CCN(c2ccc(Nc3nccc(-c4sc(C(C)C)nc4-c4cccc(NS(=O)(=O)c5cccc(Cl)c5)c4)n3)cn2)CC1 [GSK1660437],11
3,C[C@@H]1CC[C@@H](C(=O)Nc2ccccc2)CN1c1cc(-c2ccc3c(N)n[nH]c3c2)nc(N)n1 [GSK2286062],3
4,Clc1ccc(-c2nn3ncccc3c2-c2ccnc(Nc3ccc4c(c3)OCCO4)n2)cc1 [GW829116],0
5,Cc1ccc(C(=O)N2CC[C@@H](O)C2)cc1-n1c(C)cc(OCc2ccc(F)cc2F)c(Br)c1=O,0
6,CC(=O)Nc1nc2cnc(Nc3cc(NC(=O)c4cccc(C5(C#N)CC5)c4Cl)ccc3C)nc2s1,8
7,c1ccc(-c2cnc3nccnn23)cc1 [AH20685],3
8,CCn1c(-c2nonc2N)nc2c(C#CC(C)(C)O)nc(OC[C@H](N)c3ccccc3)cc21 [GSK943949],9
9,Cl.Cl.NCC(C(=O)Nc1cc(Br)c(-c2ccnc3[nH]ccc23)s1)c1ccccc1 (stereo not shown) [GSK1269851],78
10,COc1cccc(C2=C(Nc3ccc(Cl)c(C(=O)O)c3)C(=O)NC2=O)c1 [SB-390769],100
11,Cc1cccc(Nc2nc(N[C@H]3CCNC3)ncc2C(N)=O)c1.Cl [GSK2197149],32

# Test system: EGFR
# Settings: concentration: 1 μM, replicates: in singlicate; n = 1
row,Compound,%Inh [%]
1,Cc1ccc(C(=O)Nc2ccc(Nc3ccnc4cc(-c5nccs5)ccc34)cc2O)cc1.Cl [GW494702],45
2,CC(C)c1nc(-c2cccc(NS(=O)(=O)c3c(F)cccc3F)c2F)c(-c2ccnc(Nc3ccc(N4CCOCC4)nc3)n2)s1 [GSK2008607],94.3
3,Cl.c1ccc(-c2ccc3c(Nc4ccc5[nH]ccc5c4)ccnc3c2)nc1 [GW440138],89
4,Nc1ncc(-c2cccnc2)c2scc(-c3ccc4c(c3)CCN4C(=O)Cc3ccccc3)c12 [GSK683281],16
5,COc1cc(Nc2nccc(-c3c(-c4cccc(NC(=O)c5c(F)cccc5F)c4)nn4ccccc34)n2)cc(OC)c1OC [GSK323521],38
6,CCc1ccc(-c2ccc3c(c2)-c2c(cnn2C)S(=O)(=O)N3C)cc1,15
7,COC(=O)Nc1nc2cc(Oc3ccc(NC(=O)Nc4cc(C(F)(F)F)ccc4F)cn3)ccc2[nH]1.Cl.Cl [GW681170],12
8,Cc1occc1-c1ncc(OC[C@@H](N)Cc2c[nH]c3ccccc23)cc1-c1ccc2[nH]nc(C)c2c1.O=C(O)C(F)(F)F [GSK682037],94.3
9,O=C(Nc1cccc(Oc2ccc3nc(NC(=O)C4CC4)cn3n2)c1)c1ccccc1C(F)(F)F,82
10,CSc1cccc2c(-c3ccncn3)c(-c3ccc(F)cc3)nn12 [GW514786],70
11,COc1cc(Nc2ncc3c(C)nc(-c4cc5ccccc5[nH]4)n3n2)cc(OC)c1OC [GW869516],0
12,O=C(Nc1cccc(-c2nn3ccccc3c2-c2ccnc(Nc3cccc(C(F)(F)F)c3)n2)c1)c1c(F)cccc1F [GSK292658],98.2
13,CNC(=O)c1ccccc1Nc1nc(Nc2ccc(N3CCOCC3)cc2)ncc1Cl.Cl [GSK1576028],98.8
14,Cl.c1ccc(-c2ccc3c(Nc4ccc5[nH]ncc5c4)ccnc3c2)nc1 [GW440137],66
15,Cl.Cl.NCC(NC(=O)c1cc(-c2ccccc2)c(-c2ccnc3[nH]ccc23)s1)c1ccccc1 (stereo not shown) [GSK1321561],84
16,COc1cc2c(cc1OCCN1CCNCC1)ncc1c3ccc(C#N)cc3[nH]c21,26
17,CCn1c(-c2nonc2N)nc2c(C#CC(C)(C)O)ncc(OCCCCN)c21.O=C(O)C(F)(F)F.O=C(O)C(F)(F)F [GSK507274],9
18,COc1cc(Nc2nccc(-c3c(-c4cccc(NC(=O)c5c(F)cccc5F)c4)nn4ncccc34)n2)cc(OC)c1OC [GSK327238],100
19,COc1cc(Nc2nccc(N3CCC(NC(=O)Nc4cccc(C(C)=O)c4)C3)n2)cc(OC)c1OC (stereo not shown) [GSK1379753],22
20,CN(C)S(=O)(=O)c1cc(-c2ccc3nccc(-c4cccc(S(N)(=O)=O)c4)c3c2)cnc1N [GSK1669921],18
